High-throughput results as filed in PubChem.
IL-1B inflam inh: inflammasome signaling inhibition, IL-1 beta readout | hit rate 4.7% among 360,000 | activity change, % at 57.5 µM | THP-1 LPS/ATP IL-1B secretion, AlphaLISA, 16 h; hits give low values; in the data active = activity change below about -50%; inconclusive = mostly about -30% to -49%
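Secreted IL-1B measured by AlphaLISA bead assay after 16 h compound exposure of THP-1 cells; compounds (final up to 57.5 uM) added 1 h before LPS (250 ng/mL) and ATP (1.25 mM) stimulation; lower signal means less secretion.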
HT1080 IDH1KD tx: HT-1080 IDH1 knockdown cell toxicity (counter line) | HT-1080 IDH1 knockdown viability, ATP luminescence, 48 h | Potency, µM (series often up to 46.1 µM), for the others: top-dose activity, negative = toxicity, most hits filed as cytotoxic | hit rate 2% among 360,000 | AID 686971;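 also: potency is read from the fitted curve at half-maximal effect; 0% = DMSO wells and -100% = cell-free medium wells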
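After a 2 h attachment period, IDH1KD HT-1080 cells took pin-transferred compound for 48 h at 37 °C; ATP-based luminescence after 10 min room-temperature reagent incubation reported viability.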
DT40 TDP1 no CPT: qHTS for Inhibitors of human tyrosyl-DNA phosphodiesterase 1 (TDP1): qHTS in cells in absence of CPT | DT40 Tdp1-/- hTDP1 cells, no CPT, ATP luminescence, 48 h | Potency, µM (titrated, usually from 46.2 µM), for the others: at the top dose activity change, negative = growth inhibition, usual class: inhibitors | hit rate 15% among 420,000 | AID 686978, 2013; also: potency is read from the fitted curve at half-maximal effect; nearly all actives have a fitted effect of over 55% in size
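Stably hTDP1-transfected Tdp1-null chicken DT40 cells were treated with library compounds minus camptothecin and grown for at least 48 hr at 37 °C, after which cellular ATP was quantified by luminescence.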
DT40 TDP1 CPT: DT40-hTDP1 cell growth loss with CPT | hit rate 12% among 420,000 | Potency, µM (series often up to 46.2 µM), for inactives: at the top dose activity change, negative = growth inhibition, hits mostly inhibitors | chicken DT40 Tdp1-/-;hTDP1 cells + 20 nM CPT, ATP luminescence, 48 h; also: potency is read from the fitted curve at half-maximal effect; nearly all actives have a fitted effect of over 55% in size
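Chicken DT40 Tdp1-/- cells complemented with human TDP1, 400 cells/well, exposed to compounds plus 20 nM camptothecin for at least 48 h at 37 C; viability read as ATP content by CellTiter-Glo luminescence.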
HT1080NT lethal: kills 2HG-producing HT-1080-NT fibrosarcoma cells; hit rate 1.6% among 360,000; Potency, µM (highest dose often 46.1 µM), without a hit: at the highest dose activity, negative = less viability, actives largely listed as cytotoxic; HT-1080-NT fibrosarcoma viability, CellTiter-Glo ATP luminescence, 48 h; AID 686970;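 also: NT is the 2HG producing partner of a matched IDH1 knockdown line; potency is read from the fitted curve at half-maximal effect; 0% = DMSO-treated cells and -100% = media-only wells without cells; nearly all actives have a fitted effect of over 55% in size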
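HT-1080-NT fibrosarcoma cells (2HG-overproducing), 750 cells/well in RPMI with 5% FBS, dosed after 2 h and incubated 48 h at 37C. CellTiter-Glo luminescence normalized to DMSO and no-cell wells; concentration-response curves fitted and classed.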
12-LOX inh: ALOX12 (human) lipoxygenase inhibition; P18054; hit rate 1.1% among 580,000; purified 12hLO, xylenol orange hydroperoxide absorbance; AID 1671190; Potency, µM (doses to about 108 µM), without a hit: at the top dose activity change, negative = inhibition, actives largely listed as inhibitors; also: potency is read from the fitted curve at half-maximal effect
Target sequence (P18054 whole entry, looked up): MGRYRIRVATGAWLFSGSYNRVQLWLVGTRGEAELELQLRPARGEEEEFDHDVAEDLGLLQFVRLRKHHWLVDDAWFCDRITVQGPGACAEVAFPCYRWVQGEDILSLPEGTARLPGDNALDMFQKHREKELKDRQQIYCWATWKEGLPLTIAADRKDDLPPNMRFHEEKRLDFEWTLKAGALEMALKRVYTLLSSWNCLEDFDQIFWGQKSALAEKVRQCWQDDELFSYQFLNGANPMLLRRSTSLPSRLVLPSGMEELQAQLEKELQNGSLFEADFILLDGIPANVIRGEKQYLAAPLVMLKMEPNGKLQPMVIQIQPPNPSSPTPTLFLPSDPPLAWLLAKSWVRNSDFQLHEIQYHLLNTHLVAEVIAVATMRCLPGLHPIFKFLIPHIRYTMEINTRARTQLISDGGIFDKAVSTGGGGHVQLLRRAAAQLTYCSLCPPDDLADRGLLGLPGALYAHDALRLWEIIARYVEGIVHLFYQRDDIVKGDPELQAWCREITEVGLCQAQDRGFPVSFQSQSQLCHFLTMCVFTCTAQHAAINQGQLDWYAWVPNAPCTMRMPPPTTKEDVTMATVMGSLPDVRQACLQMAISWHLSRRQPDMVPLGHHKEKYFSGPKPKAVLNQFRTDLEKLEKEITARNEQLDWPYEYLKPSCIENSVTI
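Purified human 12hLO (150 nM final) in 25 mM Hepes, 0.01% Triton X-100, pH 7.0 was preincubated 15 min at room temperature with compound. Then 40 uM arachidonic acid was added, 30 min. Hydroperoxide was read by Fe-XO absorbance ratio 573/405 nm.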
Active calls of the source: *; [ ] = remark or other dose. The entries come from a sample that favours hits as a whole. Unless noted, calls follow the shape of the dose curve; as a rule, active = well fitted curve in the direction sought with a large enough effect; inconclusive = small, poorly fitted or top-dose-only effect, or another doubt; inactive = no such curve, though single readings can be large; an effect the other way counts as inactive or inconclusive. Unless noted, % is scaled to controls: 0 for no effect and ±100 for the full control effect.

Results for COc1ccc(OCCn2cc(C(=O)c3ccco3)c3ccccc32)cc1 ?
DT40 TDP1 no CPT: 25.9µM*; DT40 TDP1 CPT: 20.6µM*; 12-LOX inh: -1.8%

Results for CCOC(=O)c1nnn(CC(=O)Nc2cc(F)ccc2F)c1C(=O)OCC ?
IL-1B inflam inh: -73.2*; HT1080 IDH1KD tx: 7.6%; DT40 TDP1 no CPT: -15.8%; DT40 TDP1 CPT: -11.4%; HT1080NT lethal: 13.7%; 12-LOX inh: 2.2%

Results for OC(CSc1ccccc1)CN1CCN(c2ccc(Cl)cc2)CC1 (stereo not given) ?
IL-1B inflam inh: inconclusive; HT1080 IDH1KD tx: 1.5%; DT40 TDP1 no CPT: 20.6µM*; DT40 TDP1 CPT: inconclusive; HT1080NT lethal: -9.5%; 12-LOX inh: -29.3%

What do the screens show for `Cc1nnc(NC(=O)CSc2nccn2-c2cccc(Cl)c2)s1`?
DT40 TDP1 no CPT: -15.9%; DT40 TDP1 CPT: 5.4%; 12-LOX inh: 1.6%

How did Cc1nnc(-c2cccc(C(F)(F)F)c2)nc1N1CCOCC1 do in these assays?
IL-1B inflam inh: -2.9; HT1080 IDH1KD tx: -9.5%; DT40 TDP1 no CPT: 14.6µM*; DT40 TDP1 CPT: 4.6%; HT1080NT lethal: -19.9%; 12-LOX inh: -19.2%

How did N#Cc1ccc(C(=O)N2CCCCCCNC(=O)[C@@H]3C[C@@H](c4nc(Cc5ccccc5)no4)C[C@@H]32)cc1 do in these assays?
12-LOX inh: 41.6%

How did O=C(c1cc(C(F)(F)F)cc(C(F)(F)F)c1)N1CCC2(CC1)CN(c1ccccn1)C2 do in these assays?
DT40 TDP1 no CPT: 5.17µM*; DT40 TDP1 CPT: 4.61µM*; 12-LOX inh: inconclusive

What do the screens show for `O=C(c1ccc(Nc2nc3ccccc3n3nnnc23)cc1)N1CCN(c2cccc(C(F)(F)F)c2)CC1`?
DT40 TDP1 no CPT: 18.4µM*; DT40 TDP1 CPT: inconclusive; 12-LOX inh: -0.1%

Results for CCn1c(=O)c(C(=O)CN2CCc3ccccc32)c(N)n(Cc2ccccc2)c1=O ?
IL-1B inflam inh: 0.0; HT1080 IDH1KD tx: inconclusive; DT40 TDP1 no CPT: inconclusive; DT40 TDP1 CPT: inconclusive; HT1080NT lethal: -1.7%; 12-LOX inh: -6.6%

What do the screens show for `COc1ccccc1CNc1nc(-c2ccccc2OC)nc2ccccc12`?
DT40 TDP1 no CPT: 20.6µM*; DT40 TDP1 CPT: 18.4µM*; 12-LOX inh: 19.1%

What do the screens show for `C=C1C(=O)OC2C[C@@]3(C)CCCC(C)C3=CC12` (stereo not given in full)?
DT40 TDP1 no CPT: 10.3µM*; DT40 TDP1 CPT: inconclusive

Results for COc1cc(C(C#N)N2CCC(c3ccccc3)=N2)ccc1O (stereo not given) ?
IL-1B inflam inh: -12.4; HT1080 IDH1KD tx: 5.4%; DT40 TDP1 no CPT: -28.2%; DT40 TDP1 CPT: inconclusive; HT1080NT lethal: 19.2%; 12-LOX inh: inconclusive

What do the screens show for `NC(=S)N/N=C1\CCOc2ccc(F)cc21`?
IL-1B inflam inh: inconclusive; HT1080 IDH1KD tx: inconclusive; DT40 TDP1 no CPT: 16.4µM*; DT40 TDP1 CPT: inconclusive; HT1080NT lethal: -7.8%; 12-LOX inh: inconclusive

What do the screens show for `Cc1cc(C)cc(N2C(=O)CC(Sc3ccccc3C(=O)O)C2=O)c1` (stereo not given)?
IL-1B inflam inh: 5.7; HT1080 IDH1KD tx: -0.8%; DT40 TDP1 no CPT: 18.4µM*; DT40 TDP1 CPT: 4.11µM*; HT1080NT lethal: -3.6%; 12-LOX inh: 4.3%

Results for Cc1cccc(NC(=O)c2c(N)sc3c2CCC(C)C3)c1 (stereo not given) ?
DT40 TDP1 no CPT: -54.7%; DT40 TDP1 CPT: inconclusive; 12-LOX inh: inconclusive

What do the screens show for `c1ccc(NCC2CN(Cc3ccccn3)CC23CN(c2ccccc2)C3)cc1` (stereo not given)?
12-LOX inh: 68.3%[176 µM]

Results for COc1cc(OC)cc(-c2c(-c3cccs3)c3cc(-c4ccc5cc[nH]c5c4)ccc3n2C)c1 ?
IL-1B inflam inh: -10.3; HT1080 IDH1KD tx: -6.0%; DT40 TDP1 no CPT: 13µM*; DT40 TDP1 CPT: inconclusive; HT1080NT lethal: -20.7%; 12-LOX inh: -9.8%

What do the screens show for `Cc1nn(Cc2ccccc2)c(C)c1[C@@H]1C=C[C@@H](NC(=O)c2ccc3c(c2)OCO3)C1`?
12-LOX inh: 115.8%[176 µM]

Results for CN(C)c1nc(Cc2ccc(NC(=O)c3ccc(C(F)(F)F)cc3)cc2)nc(N(C)C)c1CC(=O)O ?
12-LOX inh: -19.0%[57.4 µM]

How did CCCCSc1nnc2c(n1)OC(c1ccc(Br)s1)Nc1ccccc1-2 (stereo not given) do in these assays?
DT40 TDP1 no CPT: 18.4µM*; DT40 TDP1 CPT: inconclusive; 12-LOX inh: inconclusive

How did CC(C)N(C)CCOC(=O)/C=C/c1ccccc1 do in these assays?
IL-1B inflam inh: -3.7; HT1080 IDH1KD tx: 0.3%; DT40 TDP1 no CPT: -8.1%; DT40 TDP1 CPT: -21.3%; HT1080NT lethal: 2.5%; 12-LOX inh: 0.8%

What do the screens show for `O=S(=O)(c1ccc2ccccc2c1)N(CC1CO1)c1ccccc1` (stereo not given)?
IL-1B inflam inh: -8.2; HT1080 IDH1KD tx: -23.8%; DT40 TDP1 no CPT: inconclusive; DT40 TDP1 CPT: 13µM*; HT1080NT lethal: inconclusive; 12-LOX inh: -3.8%

What do the screens show for `CC(C)(C)C(=O)NNc1nc(-c2ccccc2)c2cc(Br)ccc2n1`?
IL-1B inflam inh: -16.1; HT1080 IDH1KD tx: -24.9%; DT40 TDP1 no CPT: 13µM*; DT40 TDP1 CPT: 16.4µM*; HT1080NT lethal: -5.5%; 12-LOX inh: inconclusive

What do the screens show for `COc1ccc(NC(=O)C2(C)CCc3cnc(N4CCOCC4)nc32)cn1` (stereo not given)?
12-LOX inh: -8.3%[176 µM]

What do the screens show for `Clc1ccc(Cn2ncc3c(NCc4ccco4)ncnc32)c(Cl)c1`?
IL-1B inflam inh: 11.7; HT1080 IDH1KD tx: inconclusive; DT40 TDP1 no CPT: inconclusive; DT40 TDP1 CPT: inconclusive; HT1080NT lethal: inconclusive; 12-LOX inh: inconclusive
